# CHX counter = counter-screen hit for Shiga toxin inhibitors, cycloheximide. cell reporter, cycloheximide protein synthesis inhibition counterscreen. max response, %. 300,000 compounds, 12% hits; in the data active = max response mostly above about 13%, no sharp cut-off; inactive = mostly below about 14%; also: read at 38.3 µM for the half of the compounds with a filed dose
# SARS PLP yeast = SARS-CoV PLP inhibition in yeast | S. cerevisiae expressing SARS-CoV PLpro, growth rescue | Potency, µM (doses to about 32.9 µM), hits mostly activators | 330,000 compounds, 0.19% hits; also: nearly all actives have a fitted effect of over 55% in size
# Tb PYK inh = blocks Trypanosoma brucei pyruvate kinase; Q57TT1; TbPYK enzyme, Kinase-Glo Plus ATP luminescence, 45 min; Potency, µM (doses to about 76.8 µM), usual class: inhibitors; 410,000 compounds, 0.12% hits; AID 624173; active = well fitted curve in the direction sought with a large enough effect; inconclusive = small, poorly fitted or top-dose-only effect, or another doubt; inactive = no such curve, though single readings can be large; an effect the other way counts as inactive or inconclusive; also: nearly all actives have a fitted effect of over 50% in size
#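 TbPYK + substrate in 50 mM TEA pH 7.2, 100 mM KCl, 10 mM MgCl2, 0.05% BSA, 0.01% Tween-20; cpd pinned; ADP 130 uM final; 45 min RT; Kinase-Glo Plus 10 min; luminescence endpoint.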
# Shiga inhibitor = Shiga toxin inhibition; Vero cells, Shiga toxin protein synthesis inhibition reporter; inhibition, % at 38.7 µM; 290,000 compounds, 9.2% hits; AID 2315; in the data active = inhibition mostly above about 28%, no sharp cut-off; inactive = mostly below about 43%
# LmPK inhibitor = inhibitors of Leishmania mexicana pyruvate kinase | purified LmPK, Kinase-Glo ATP luminescence, 1 h | Potency, µM (top dose mostly 57.5 µM), usual class: inhibitors | 290,000 compounds, 0.37% hits | AID 1721; active = well fitted curve in the direction sought with a large enough effect; inconclusive = small, poorly fitted or top-dose-only effect, or another doubt; inactive = no such curve, though single readings can be large; an effect the other way counts as inactive or inconclusive
# Target sequence (Q27686 whole entry, looked up): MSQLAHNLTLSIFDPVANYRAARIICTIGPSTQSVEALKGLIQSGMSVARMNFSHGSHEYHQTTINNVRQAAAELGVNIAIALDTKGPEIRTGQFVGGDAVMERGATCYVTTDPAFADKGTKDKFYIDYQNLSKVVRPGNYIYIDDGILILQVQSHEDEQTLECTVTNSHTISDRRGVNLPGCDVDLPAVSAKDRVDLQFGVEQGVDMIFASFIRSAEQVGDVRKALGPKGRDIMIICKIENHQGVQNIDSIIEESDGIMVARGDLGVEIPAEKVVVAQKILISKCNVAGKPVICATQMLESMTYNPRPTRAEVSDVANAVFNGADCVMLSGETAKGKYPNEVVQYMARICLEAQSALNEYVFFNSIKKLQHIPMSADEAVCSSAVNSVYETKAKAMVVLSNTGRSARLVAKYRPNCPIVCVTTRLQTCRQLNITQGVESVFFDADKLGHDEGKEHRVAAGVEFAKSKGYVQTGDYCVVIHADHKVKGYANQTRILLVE
#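 0.1 nM LmPK, 0.5 mM PEP, 0.1 mM ADP; 50 mM imidazole pH 7.2, 7 mM MgCl2, 50 mM KCl; 1 h RT. Kinase-Glo luminescence readout, normalized to no-enzyme (full inhibition) and uninhibited wells.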
# NS1 function inh = inhibitors of influenza NS1 protein function; Potency, µM (titrated, usually from 46.1 µM); 270,000 compounds, 0.4% hits; AID 2326; also: actives are rising curves; nearly all actives have a fitted effect of over 50% in size
#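 Recovery from NS1-induced slow growth read by OD600 in budding yeast switched to galactose assay medium (pH 6.0, -URA) at 1:100 dilution. Compound 23 nl per well; the matching strain lacking NS1 serves as control.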
# A number is an active result; 0 = inactive; ? = inconclusive; - = no result shown; + = active, no number; [ ] = another dose, or the depositor's remark. This is one part of a sample in which hits are shown more often than they occur. Unless noted, calls follow the shape of the full dose curve.
SMILES,CHX counter,SARS PLP yeast,Tb PYK inh,Shiga inhibitor,LmPK inhibitor,NS1 function inh
O=C(Nc1ccccc1F)c1ccncc1,0,0,0,0,0,0
COc1ccc(NC(=O)c2ccc(S(=O)(=O)N(C)c3ccccc3)cc2)cn1,0,0,0,0,0,0
O/N=C/c1ccc2ccccc2n1,49.6,0,0,106.5,0,0
COC(=O)N/N=C\c1cccc(OC(=O)c2cccs2)c1,0,0,0,0,0,-
CCOC(=O)c1ccc(N/C=C2\CCCCC2=O)cc1,25.0,0,0,48.4,0,0
Nn1c(SCc2ccccc2F)nnc1-c1ccncc1,32,0,0,80,0,0
Cc1ccc(S(=O)(=O)CC(=O)c2cc(C)c(OC(=O)N(C)C)c(C)c2)cc1,0,0,0,0,0,-
Fc1cccc(Nc2nc(Cl)nc(Cl)n2)c1,0,0,0,0,0,0
CCOC(=O)c1cnc(Nc2nc3ccccc3o2)nc1CSc1ncccn1,-,-,0,-,-,0
NS(=O)(=O)c1ccc(NC(=O)COC(=O)C2CC2)cc1,-,0,0,-,-,-
CC(Sc1nnnn1C)C(=O)Nc1ncc(Cl)cc1Cl (configuration not stated),-,0,0,-,-,-
CCn1c(=O)n(-c2ccc(C)c(F)c2)c(=O)c2sc3ccccc3c21,-,-,0,-,-,-
CCCCC(=O)NC(c1ccccc1Cl)c1ccc2cccnc2c1O (configuration not stated),0,?,0,0,0,0
COc1cccc(-c2nc(CS(=O)(=O)CC(=O)N3CCN(c4ccccc4)CC3)c(C)o2)c1,-,-,0,-,-,-
O=C(Nc1nc(-c2ccccc2)cs1)c1cccc([N+](=O)[O-])c1C(=O)O,0,0,0,0,0,0
Cc1ccc(NC(=O)c2noc(C(C)C)c2[N+](=O)[O-])cc1,55,0,0,78,0,-
Cc1ccc(-n2cc(C(=O)c3ccc(F)cc3)nn2)cc1Cl,36.5,0,0,74.9,0,0
CC(OC(=O)/C=C/c1ccc2ccccc2n1)C(=O)N(C)c1ccccc1 (configuration not stated),-,0,0,-,-,-
Cc1cc(/C=C(\C#N)C(=O)Nc2ccccc2)c(C)n1-c1cccnc1,33,0,0,62,0,0
Cc1csc(=Nc2cccnc2)n1Cc1ccco1,0,0,0,0,0,-
Cc1cc(C)cc(-n2ncc3c2CCCC3NC(=O)c2cc(C)n(C)n2)c1 (configuration not stated),21.7,0,0,36.1,0,0
O=C(c1cc2ccccc2oc1=O)N1CCOCC1,38.7,0,0,72.5,0,?
Clc1ccc(-c2noc(CN3CCCC3)n2)cc1,37,0,0,65,0,0
O=C(/C=C/c1ccc(O)c(O)c1)OC(Cc1ccc(O)c(O)c1)C(=O)O (configuration not stated),0,0,?,0,0,0
Cc1cc(/C=C2/C(=O)N(C)C(=S)N2C)c(C)n1C1CC1,14.5,0,0,0,0,0
SMILES,CHX counter,SARS PLP yeast,Tb PYK inh,Shiga inhibitor,LmPK inhibitor,NS1 function inh
c1ccc(CSCc2cn3ccccc3n2)cc1,47,0,0,112,0,-
CN(C)CCCN(C(=O)c1ccc([N+](=O)[O-])s1)c1nc2cc3c(cc2s1)OCCO3,12,0,0,0,0,0
COC(=O)c1cccc(NC(=O)c2cccc([N+](=O)[O-])c2)c1,0,0,0,-,0,0
Cc1nc(SCc2nc3c(C)cccc3[nH]2)c2oc3ccccc3c2n1,-,0,0,-,-,-
CCOC(=O)c1sc(NC(=S)NC(=O)c2ccco2)nc1C,42.3,0,0,0,0,0
Cn1cnnc1SCC(=O)Nc1ccc2nc(SCc3cccc4ccccc34)sc2c1,0,0,0,0,0,0
C#Cc1ccc([C@H]2C=C(C(=O)NCc3ccccc3)O[C@@H](OCc3ccc(CO)cc3)C2)cc1,-,-,0,-,-,-
O=C(NCc1ccco1)C1CC(c2ccc(Cl)cc2)=NO1 (configuration not stated),26.7,0,0,0,0,0
O=C(/C(=C(\O)c1ccccc1)c1ncc[nH]1)c1ccccc1,0,0,0,0,0,-
Cc1ccc(S(=O)(=O)N2CCOCC2)cc1NC(=O)c1ccc(F)cc1F,-,0,0,-,-,-
C=CCN(CC=C)CCOc1ccc(C)cc1[N+](=O)[O-],26,0,0,71,0,0
Cc1nn(-c2ccccc2)c2sc(C(=O)N3CCOCC3)cc12,43,0,0,44,0,0
Cc1ccccc1C(=O)Nc1nc(-c2ccc(Br)cc2)ns1,-,-,0,-,-,-
Cc1nc(NC(=O)c2cccnc2)ccc1Br,32,0,0,57,0,0
COc1cccc(C(=O)c2c[nH]c(C(=O)NCc3cccs3)c2)c1,16,0,0,0,0,0
CCOC(=O)N1CCC(NC(=O)c2ccc3c(c2)sc2nc(-c4cccc(OC)c4)cn23)CC1,0,0,-,0,0,?
COc1ccc(CNc2nc(Cl)c(C#N)s2)cc1,41,0,0,45,0,0
NC(=O)c1cc(-c2csc(-c3cccnc3)n2)ccc1O,0,0,0,60.5,0,0
COc1cccc(/C=C2/NC(=O)N(CC(=O)Nc3ccc(C)cc3)C2=O)c1OCc1cccc(C(=O)O)c1,0,0,0,0,0,0
Cc1onc(-c2ccccc2)c1C(=O)Nc1nc(-c2ccccc2)cs1,30.5,0,0,95.6,0,0
Cc1cc(C(=O)COc2ncnc3sccc23)c(C)n1C,31.2,0,0,133.7,0,0
COc1cc(C(=O)c2ccccc2C(=O)O)c(OC)c2c1CCCC2,-,-,0,-,-,-
O=C(NC1CCCCCCC1)c1c(O)c2ccccc2[nH]c1=O,16,0,0,47,0,0
CCCCNC(=O)CCCCCNS(=O)(=O)c1ccc(Br)cc1,0,0,0,0,0[11.5 µM],-
CC1(C)CC(=O)C2=C(C1)OC(N)=C(C#N)C2c1cn(-c2ccccc2)nc1-c1ccc(F)cc1 (configuration not stated),0,0,0,0,0,0
SMILES,CHX counter,SARS PLP yeast,Tb PYK inh,Shiga inhibitor,LmPK inhibitor,NS1 function inh
O=C(NCc1ccco1)c1cc(-c2ccc3c(c2)OCO3)on1,42,0,0,109,0,0
CN(c1nc(-c2ccccc2)cs1)C1CCS(=O)(=O)C1 (configuration not stated),20,0,0,61,0,0
O=C(Nc1nc(-c2cccs2)cs1)c1ccc(Cl)cc1,0,0,0,0,0,0
COc1ccc(-c2cnn(-c3ccccc3)c2N)cc1OC,0,0,0,0,0,0
Nc1ccc(OCc2ccccc2)cc1,17,0,0,36,0,?
O=C(c1cc(COc2ccc(F)cc2F)on1)N1CCCC(c2ccccc2)C1 (configuration not stated),18.6,0,0,0,0,0
